Here are results for ten molecules from PubChem BioAssay (Tox21).

Records with an inconclusive call do not appear. Values without a mark were called inactive. The source made the active and inactive calls. Unless noted, calls come from the whole dose curve; as a rule, active = well fitted curve in the direction sought with a large enough effect in the repeat runs; inconclusive = weak or mixed curves; inactive = no such curve, though single readings can be large; an effect the other way counts as inactive or inconclusive.

The target of assay [1] is Nuclear receptor ROR-gamma (Homo sapiens) (UniProt P51449). In words: qHTS assay to identify small molecule antagonists of the retinoid-related orphan receptor gamma (ROR-gamma) signaling pathway (AID 1159521; note: nearly all actives have a fitted effect of over 50% in size; note: potency is the fitted concentration of half-maximal effect). Put shortly:
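Readout: ONE-Glo luciferase luminescence, 30 min at room temperature. System: Tet-on RORγ CHO, RORE-LUC. Sequence: compound 2 h, doxycycline 1 uM final, 16 h at 37 C.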
A general note: Quantitative high-throughput screening tests each substance at several concentrations.

Assay [2] in a line: qHTS assay to identify small molecule agonists of the AP-1 signaling pathway - cell viability counter screen (AID 1159525; calls by dose curve; note: nearly all actives have a fitted effect of over 55% in size). Put shortly: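 Same-well cytotoxicity counter screen of the Tox21 10K library in ME-180 cells. The readout is ATP-dependent luminescence after 5 h compound treatment. Data are normalised to DMSO and tetra n-octyl ammonium bromide controls.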
A short description of assay [3]: qHTS assay to identify small molecule agonists of the AP-1 signaling pathway (AID 1159526; calls by dose curve; note: % is set by controls: 0 for no effect and ±100 for the full control effect).
Assay [4] is described as follows: qHTS assay to identify small molecule agonists of the RXR signaling pathway - cell viability counter screen (AID 1159529). Note: series mostly up to about 77 µM; % is set by controls: 0 for no effect and ±100 for the full control effect; nearly all actives have a fitted effect of over 50% in size. In short, it runs like this: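 Tox21 10K compounds were tested for cytotoxicity against GeneBLAzer RXR-alpha HEK 293T cells grown in 2% charcoal-stripped FBS. Exposure lasted 16 hr at 37 C, 5% CO2; viability read by CellTiter-Glo luminescence.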

The nature of assay [5]: qHTS assay to identify small molecule antagonists of the retinoid acid receptor (RAR) signaling pathway - cell viability counter screen (AID 1159551). Note: % is set by controls: 0 for no effect and ±100 for the full control effect; nearly all actives have a fitted effect of over 35% in size. In short, it runs like this:
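Cytotoxicity counter screen: ATP content quantified by CellTiter-Glo luminescence in C3RL4 cells treated 6 hr at 37 C with compound and retinol (1 uM final). Cells plated at 1,000/well and cultured overnight before dosing.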

The nature of assay [6]: qHTS assay to identify small molecule antagonists of the retinoic acid receptor (RAR) signaling pathway (AID 1159552; note: % is set by controls: 0 for no effect and ±100 for the full control effect; nearly all actives have a fitted effect of over 50% in size). In short, it runs like this:
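Overnight-plated C3RL4 reporter cells get compound, then retinol to 1 uM final; plates sit 6 hr at 37 C, 5% CO2. A luciferase reagent is added and light output recorded after 30 min at room temperature.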

Assay [7] is described as follows: qHTS assay to identify small molecule antagonists of the estrogen related receptor (ERR) signaling pathway from Tox21 library - cell viability counter screen (AID 1224834). Note: nearly all actives have a fitted effect of over 30% in size. Note: potency is the fitted concentration of half-maximal effect. In short, it runs like this: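 CellTiter-Fluor fluorescence, read after 30 min at 37 C, measures viability of ERR cells. Cells plated at 2,000/well and incubated 6 h before pin-tool compound addition, then exposed 17.5 hours at 37 C.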

Assay [8] deals with Luciferin 4-monooxygenase (Photinus pyralis) (UniProt P08659). Kind of assay: qHTS assay to identify small molecule inhibitors of firefly luciferase (AID 1224835). Note: nearly all actives have a fitted effect of over 25% in size. Note: potency is the fitted concentration of half-maximal effect. In short, it runs like this: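 Biochemical qHTS: compounds run as interplate titrations against purified firefly enzyme, with D-luciferin and ATP each at its KM concentration. Light output recorded by CCD imaging.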

Assay [9] is described as follows: qHTS assay to identify small molecule agonists of the constitutive androstane receptor (CAR) signaling pathway - cell viability counter screen (AID 1224836). Note: series mostly up to about 92 µM; % is set by controls: 0 for no effect and ±100 for the full control effect; nearly all actives have a fitted effect of over 45% in size. Put shortly: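 Fluorescence from CellTiter-Fluor indicates live cells after 23 h exposure. The human hepatoma line expresses hCAR and a CYP2B6-2.2kb reporter. Incubation medium contains 0.75 uM PK11195 (final).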

Assay [10] can be described thus: qHTS assay to identify small molecule antagonists of the constitutive androstane receptor (CAR) signaling pathway - cell viability counter screen (AID 1224837). Note: series mostly up to about 92 µM; % is set by controls: 0 for no effect and ±100 for the full control effect; nearly all actives have a fitted effect of over 45% in size. In short, it runs like this: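 Cytotoxicity counter-screen: CellTiter-Fluor fluorescence after 23 h compound exposure (15-point qHTS) in double-stable HepG2-CYP2B6-hCAR cells, with 50 nM CITCO added.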
Assay [11] has as its target Nuclear receptor subfamily 1 group I member 3 (Homo sapiens) (UniProt Q14994). Kind of assay: qHTS assay to identify small molecule antagonists of the constitutive androstane receptor (CAR) signaling pathway (AID 1224838).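 Note: HepG2 cells stably expressing hCAR with CYP2B6 luciferase reporter stimulated by CITCO; % is set by controls: 0 for no effect and ±100 for the full control effect; nearly all actives have a fitted effect of over 40% in size.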 Put shortly: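 Antagonism measured as luciferase signal (ONE-Glo, 30 min, room temperature) in CAR-stimulated cells: HepG2-CYP2B6-hCAR double-stable line exposed 24 hr at 37 C to compound in a 15-point series plus 50 nM CITCO.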

Assay [12] shares this target. In words: qHTS assay to identify small molecule agonists of the constitutive androstane receptor (CAR) signaling pathway (AID 1224839). Note: nearly all actives have a fitted effect of over 15% in size. Note: potency is the fitted concentration of half-maximal effect. Put shortly: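 Stable hCAR/CYP2B6-2.2kb HepG2 line in DMEM with 10% FBS; compounds (15 concentrations) and 0.75 uM PK11195 final, 24 h at 37 C/5% CO2, then ONE-Glo luminescence after 30 min.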
For assay [13], the target named is Retinoic acid receptor RXR-alpha (Homo sapiens) (UniProt P19793). In words: qHTS assay to identify small molecule agonists of the RXR signaling pathway (AID 1159527; calls by dose curve; note: % is set by controls: 0 for no effect and ±100 for the full control effect; nearly all actives have a fitted effect of over 35% in size). In short, it runs like this: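 Reporter activation is measured as beta-lactamase activity via FRET substrate cleavage (emission 460/530 nm) in HEK 293T cells expressing an RXR-alpha-driven bla construct, following 16 hr compound exposure at 37 C.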

Assay [14] is described as follows: qHTS assay to identify small molecule antagonists of the estrogen related receptor (ERR) signaling pathway - cell viability counter screen (AID 1224818).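 Note: series mostly up to about 46 µM; viability measured after 17.5 h of compound exposure; % is set by controls: 0 for no effect and ±100 for the full control effect.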 Put shortly:
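Cytotoxicity counter screen: fluorescence from CellTiter-Fluor, added after 17.5 h compound exposure at 37 C and read 30 min later. ERR cell line seeded at 2,000 cells/well, preincubated 6 h before dosing.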

Assay [15] is described as follows: qHTS assay to identify small molecule antagonists of the estrogen related receptor (ERR) signaling pathway (AID 1224819;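 note: luminescence from an ERR-driven luciferase reporter measured with One-Glo reagent; series mostly up to about 46 µM; % is set by controls: 0 for no effect and ±100 for the full control effect; nearly all actives have a fitted effect of over 50% in size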). Put shortly: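 LOPAC library screened for antagonism as reduced One-Glo luminescence in ERR reporter cells (2,000/well). Compounds were added after 6 h pre-incubation and left 18 h at 37C; reading followed a 30 min room-temperature reagent step.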

Assay [16] in a line: qHTS assay to identify small molecule agonists of the estrogen related receptor (ERR) signaling pathway (AID 1224820). Note: % is set by controls: 0 for no effect and ±100 for the full control effect. Put shortly:
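Following a 6 h settling period, 2,000 ERR cells per well receive DMSO-dissolved compounds by pin tool and incubate 18 h at 37 C; agonist activity is scored from One-Glo luminescence read 30 min post-addition.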

The subject of assay [17] is estrogen-related receptor alpha (ERRalpha) with PGC-1alpha coactivator, human. Kind of assay: qHTS assay to identify small molecule antagonists of the estrogen related receptor signaling pathway with the pleiotropic PPARgamma coactivator (PGC) (AID 1224821; calls by dose curve). In short, it runs like this: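 Screening used NTP's PGC/ERR cells, dosed via pin tool with compound in DMSO alongside positive and negative controls. After 18 h at 37 C, One-Glo reagent sat 30 min at room temperature before luminescence detection.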

A short description of assay [18]: qHTS assay to identify small molecule antagonists of the estrogen related receptor signaling pathway with the pleiotropic PPARgamma coactivator (PGC) cell viability counter screen (AID 1224822; note: series mostly up to about 46 µM; % is set by controls: 0 for no effect and ±100 for the full control effect). Put shortly:
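Viability counter-screen read by fluorescence intensity after 30 min with CellTiter-Fluor at 37 C; PGC/ERR reporter cells were exposed to compounds for 17.5 h at 37 C following a 6 h preincubation.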

Assay [19] can be described thus: qHTS assay to identify small molecule agonists of the retinoic acid receptor (RAR) signaling pathway (AID 1159553). Note: % is set by controls: 0 for no effect and ±100 for the full control effect. Put shortly:
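Luminescence was measured 30 min after luciferase reagent addition at room temperature. Before that, C3RL4 reporter cells (1,000 per well, plated overnight) were treated with compound for 6 hr at 37 C and 5% CO2.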

Sequence of Nuclear receptor subfamily 1 group I member 3 (Homo sapiens) (Q14994 whole entry, looked up): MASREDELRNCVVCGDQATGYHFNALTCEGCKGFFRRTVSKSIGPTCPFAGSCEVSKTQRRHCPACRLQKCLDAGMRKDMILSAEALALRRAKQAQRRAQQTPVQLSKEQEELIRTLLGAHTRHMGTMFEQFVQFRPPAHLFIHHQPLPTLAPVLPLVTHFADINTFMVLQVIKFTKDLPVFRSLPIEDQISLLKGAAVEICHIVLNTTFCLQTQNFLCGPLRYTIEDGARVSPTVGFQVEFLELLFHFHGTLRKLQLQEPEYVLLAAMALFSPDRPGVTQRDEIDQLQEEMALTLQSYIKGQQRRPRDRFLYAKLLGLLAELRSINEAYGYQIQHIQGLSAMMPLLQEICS
Sequence of Retinoic acid receptor RXR-alpha (Homo sapiens) (P19793 whole entry, looked up): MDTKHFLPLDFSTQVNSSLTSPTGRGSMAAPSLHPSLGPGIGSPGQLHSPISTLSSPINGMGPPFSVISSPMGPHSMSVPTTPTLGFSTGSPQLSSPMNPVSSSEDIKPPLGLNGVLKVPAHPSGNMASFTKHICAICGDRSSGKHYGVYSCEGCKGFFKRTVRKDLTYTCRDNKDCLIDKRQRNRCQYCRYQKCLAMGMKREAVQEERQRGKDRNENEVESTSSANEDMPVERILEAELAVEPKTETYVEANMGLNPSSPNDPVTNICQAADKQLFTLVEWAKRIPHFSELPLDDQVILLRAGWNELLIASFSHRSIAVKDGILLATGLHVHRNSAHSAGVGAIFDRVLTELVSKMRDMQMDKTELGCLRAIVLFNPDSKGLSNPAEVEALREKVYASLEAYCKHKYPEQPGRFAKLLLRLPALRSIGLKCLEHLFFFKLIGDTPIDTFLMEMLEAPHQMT
Sequence of Luciferin 4-monooxygenase (Photinus pyralis) (P08659 whole entry, looked up): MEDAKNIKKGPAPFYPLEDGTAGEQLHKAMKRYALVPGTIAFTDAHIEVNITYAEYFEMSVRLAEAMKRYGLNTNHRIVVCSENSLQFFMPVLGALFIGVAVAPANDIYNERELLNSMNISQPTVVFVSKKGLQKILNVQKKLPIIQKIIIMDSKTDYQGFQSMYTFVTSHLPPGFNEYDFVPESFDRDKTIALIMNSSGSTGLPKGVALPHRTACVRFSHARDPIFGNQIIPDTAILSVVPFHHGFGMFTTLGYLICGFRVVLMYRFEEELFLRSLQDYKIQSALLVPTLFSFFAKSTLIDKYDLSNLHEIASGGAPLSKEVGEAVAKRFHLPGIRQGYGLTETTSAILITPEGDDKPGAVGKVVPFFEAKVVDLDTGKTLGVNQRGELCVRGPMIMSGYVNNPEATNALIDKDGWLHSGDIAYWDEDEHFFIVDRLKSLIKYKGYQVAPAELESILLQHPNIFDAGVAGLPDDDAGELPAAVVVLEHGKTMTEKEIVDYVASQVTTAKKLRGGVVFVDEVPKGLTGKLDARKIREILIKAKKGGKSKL

`C=COCCCC`: the Potency entry in assay [1], in assay [2], in assay [3], in assay [4], in assay [5] and in assay [6] was “inactive” in each case. For the same molecule, the Potency result in assay [7], in [8], in assay [9], in assay [10], in assay [11] and in assay [12] was “inactive” each time.
With `O=C(O)CN(CCCN(CC(=O)O)CC(=O)O)CC(=O)O`, the figures for the activity change, negative = inhibition in [1] and in assay [8] were -18.7% [at 19 µM] and 0.284% [at 23.6 µM], respectively. In addition, the results for the viability change, negative = cytotoxic in assay [2], in assay [7] and in [9] were -3.53% [at 15.8 µM], 11.6% [at 19 µM] and -21.6% [at 19 µM], respectively. Further, the results for the activation in assay [3], in assay [13] and in [12] were 3.51% [at 15.8 µM], 0.262% [at 15.8 µM] and -1.05% [at 19 µM], respectively. Further, the activity change, negative = cytotoxicity is -1.37% [at 15.8 µM] in [4] and 0.537% [at 19 µM] in [5]. Further, the activity, negative = inhibition in [11] was -21.7% [at 19 µM].
In the case of `Cc1ccc(N=Nc2c(O)ccc3ccccc23)c(C)c1`, the Potency entry in assay [1], in assay [2], in assay [3], in assay [4], in [5] and in [6] was “inactive” each time. The Potency entry in [9] is “inactive”. For the same molecule, the Potency was 13.8 µM (active) in [8] and 8.41 µM (active) in assay [12].
As to `Cn1ccnc1`, the Potency entry in assay [1], in assay [2], in [3], in assay [13], in assay [4] and in [5] was “inactive” throughout. In addition, the Potency result in assay [14], in assay [15], in assay [16], in [17], in [18] and in assay [7] was “inactive” each time. Further, the Potency result in assay [8], in [9], in [10], in assay [11] and in assay [12] was “inactive” in each case.
For the molecule `O=C1OCc2ccccc21`, the Potency entry in [1], in assay [2], in assay [3], in [4], in assay [5] and in [7] was “inactive” each time. Besides, the Potency entry in assay [8], in [9], in assay [10] and in assay [12] was “inactive” throughout.
For `C=Cc1ccncc1`, the Potency result in assay [1], in [2], in assay [3], in assay [13], in assay [4] and in [5] was “inactive” each time. In addition, the Potency result in [6], in assay [7], in assay [9], in assay [10] and in [12] was “inactive” in each case.
In the case of `Cc1ccc2n[nH]nc2c1`, the Potency entry in assay [1], in [2], in assay [3], in assay [13], in assay [4] and in assay [7] was “inactive” in each case. The Potency entry in [8], in assay [9] and in assay [10] was “inactive” in each case.
For the molecule `C=CC(=O)OCCOC1C2CCC1C1CC=CC12` (stereo not given), the activity change, negative = inhibition in assay [1] was 0.993% [at 19 µM]; in assay [8], -9.04% [at 23.6 µM]. In addition, the viability change, negative = cytotoxic in [2] is -20.2% [at 15.8 µM]; in assay [7], -4.69% [at 19 µM]; in [9], -2.57% [at 19 µM]. Moreover, in assay [3], the activation was -3.6% [at 15.8 µM]. Also, the activity change, negative = cytotoxicity in assay [4] is -24% [at 15.8 µM]; in assay [5], -0.0183% [at 19 µM]; in assay [10] it was -0.771% [at 19 µM].
Turning to `c1ccc(-c2ccc(C(c3ccccc3)n3ccnc3)cc2)cc1` (stereo not given), the Potency in assay [1] is 15 µM (active); in [7] it was 33.5 µM (active). Also, the Potency result in assay [2], in assay [4], in assay [5], in assay [6], in assay [8] and in [9] was “inactive” each time. The Potency entry in assay [10] and in [11] was “inactive” throughout.
As to `CC(Cc1ccc(O)c(O)c1)C(C)Cc1ccc(O)c(O)c1` (stereo not given), the Potency is 6.86 µM (active) in [1] and 71 µM (active) in [8]. The Potency result in [2], in [6], in assay [19], in assay [9] and in assay [10] was “inactive” each time.
